Reference: PubChem BioAssay AID1159580 (chemical genetic matrix, 2015)
About 2,000 (36%) of roughly 5,500 compounds were called active. Inconclusive results (about 18%) are left out. Rule as the data show it: active = normalized growth mostly below about 0.91 (no sharp cut-off); inconclusive = no clear call, values can overlap the other calls; inactive = mostly above about 0.92. Some of the results follow.

Experiment: chemical genetic growth profiling, strain panel (AID 1159580);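 also: tested at 20 µM; growth read once vehicle control cultures reached saturation at 30 °C; 1 = growth at the plate median or of vehicle wells; lower values mean less growth of the strain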
Settings: S. cerevisiae deletion strains, growth OD
[1] = locus YAL021C, strain ccr4, hits give low values
[2] = locus YAL026C, strain drs2, hits give low values
[3] = locus YAL030W, strain snc1, hits give low values
[4] = locus YBL061C, strain skt5, hits give low values
[5] = locus YBR009C, strain hhf1, hits give low values
[6] = locus YBR023C, strain chs3, hits give low values
[7] = locus YBR171W, strain sec66, hits give low values
[8] = locus YBR231C, strain swc5, hits give low values
[9] = locus YBR279W, strain paf1, hits give low values
[10] = locus YCL011C, strain gbp2, hits give low values
[11] = locus YCL016C, strain dcc1, hits give low values
[12] = locus YCL061C, strain MRC1, hits give low values
[13] = locus YCL069W, strain vba3, hits give low values
[14] = locus YCR088W, strain abp1, hits give low values
[15] = locus YDL005C, strain med2, hits give low values
[16] = locus YDL040C, strain nat1, hits give low values
[17] = locus YDR001C, strain nth1, hits give low values
[18] = locus YDR069C, strain doa4, hits give low values
[19] = locus YDR137W, strain rgp1, hits give low values
[20] = locus YDR159W, strain sac3, hits give low values
[21] = locus YDR297W, strain sur2, hits give low values
[22] = locus YDR334W, strain swr1, hits give low values
[23] = locus YDR335W, strain msn5, hits give low values
[24] = locus YDR392W, strain spt3, hits give low values
[25] = locus YEL003W, strain gim4, hits give low values
[26] = locus YEL037C, strain rad23, hits give low values
[27] = locus YEL061C, strain CIN8 (second series), hits give low values
[28] = locus YER015W, strain faa2, hits give low values
[29] = locus YER016W, strain bim1, hits give low values
[30] = locus YER111C, strain swi4, hits give low values
[31] = locus YER155C, strain BEM2 (second series), hits give low values
[32] = locus YFR010W, strain ubp6, hits give low values
[33] = locus YGL167C, strain pmr1, hits give low values
[34] = locus YGL173C, strain kem1, hits give low values
[35] = locus YGL227W, strain vid30, hits give low values
[36] = locus YGL240W, strain doc1, hits give low values
[37] = locus YGL253W, strain hxk2, hits give low values
[38] = locus YHR013C, strain ard1, hits give low values
[39] = locus YHR027C, strain rpn1, hits give low values
[40] = locus YHR030C, strain SLT2, hits give low values
[41] = locus YHR079C, strain IRE1, hits give low values
[42] = locus YHR142W, strain chs7, hits give low values
[43] = locus YJL092W, strain hpr5, hits give low values
[44] = locus YJL095W, strain BCK1 (second series), hits give low values
[45] = locus YJL095W, strain BCK1, hits give low values
[46] = locus YJL115W, strain asf1, hits give low values
[47] = locus YJL129C, strain trk1, hits give low values
[48] = locus YJL154C, strain vps35, hits give low values
[49] = locus YJL164C, strain tpk1, hits give low values
[50] = locus YJL166W, strain qcr8, hits give low values
[51] = locus YJL187C, strain SWE1, hits give low values
[52] = locus YJR066W, strain TOR1, hits give low values
[53] = locus YKL160W, strain elf1, hits give low values
[54] = locus YKR026C, strain gcn3, hits give low values
[55] = locus YKR091W, strain srl3, hits give low values
[56] = locus YLL001W, strain dnm1, hits give low values
[57] = locus YLL026W, hits give low values
[58] = locus YLL041C, strain sdh2, hits give low values
[59] = locus YLR027C, strain aat2, hits give low values
[60] = locus YLR113W, strain HOG1, hits give low values
[61] = locus YLR221C, strain rsa3, hits give low values
[62] = locus YLR258W, strain gsy2, hits give low values
[63] = locus YLR262C, strain YPT6 (second series), hits give low values
[64] = locus YLR320W, strain mms22, hits give low values
[65] = locus YLR342W, strain FKS1, hits give low values
[66] = locus YLR357W, strain rsc2, hits give low values
[67] = locus YLR370C, strain arc18, hits give low values
[68] = locus YLR384C, strain iki3, hits give low values
[69] = locus YML120C, strain ndi1, hits give low values
[70] = locus YMR058W, strain fet3, hits give low values
[71] = locus YMR125W, strain sto1, hits give low values
[72] = locus YMR129W, hits give low values
[73] = locus YMR205C, strain PFK2, hits give low values
[74] = locus YMR231W, strain pep5, hits give low values
[75] = locus YNL071W, strain lat1, hits give low values
[76] = locus YNL183C, strain NPR1, hits give low values
[77] = locus YNL209W, strain ssb2, hits give low values
[78] = locus YNL248C, strain rpa49, hits give low values
[79] = locus YNL322C, strain KRE1 (second series), hits give low values
[80] = locus YNR049C, strain mso1, hits give low values
[81] = locus YOR001W, strain rrp6, hits give low values
[82] = locus YOR070C, strain gyp1, hits give low values
[83] = locus YOR080W, strain dia2, hits give low values
[84] = locus YOR083W, strain WHI5, hits give low values
[85] = locus YOR106W, strain vam3, hits give low values
[86] = locus YOR231W, strain MKK1, hits give low values
[87] = locus YOR265W, strain rbl2, hits give low values
[88] = locus YOR270C, strain vph1, hits give low values
[89] = locus YOR290C, strain snf2, hits give low values
[90] = locus YPL051W, strain arl3, hits give low values
[91] = locus YPL078C, strain atp4, hits give low values
[92] = locus YPL106C, strain sse1, hits give low values
[93] = locus YPL240C, strain hsp82, hits give low values
[94] = locus YPL256C, strain CLN2, hits give low values

Measured: normalized growth

CC(C)NCC(O)c1ccc(NS(C)(=O)=O)cc1 (stereo unspecified)
inactive: locus YAL040C, strain CLN3, hits give low values 1.01 | locus YCL061C, strain MRC1 (second series), hits give low values 1 | locus YDR363W, strain ESC2, hits give low values 0.973 | locus YER002W, strain NOP16, hits give low values 1 | locus YGR078C, strain PAC10, hits give low values 1.01 | locus YJR075W, strain HOC1, hits give low values 0.986 | locus YMR263W, strain SAP30, hits give low values 1 | locus YMR307W, strain GAS1, hits give low values 1.02 | locus YNL153C, strain GIM3, hits give low values 1.04 | locus YNL175C, strain NOP13, hits give low values 1 | locus YNL197C, strain WHI3, hits give low values 1.01 | locus YNL224C, strain SQS1, hits give low values 1 | locus YNL322C, strain KRE1, hits give low values 0.985 | locus YOR083W, strain WHI5 (second series), hits give low values 1 | locus YPL055C, strain LGE1, hits give low values 0.977 | locus YPL241C, strain CIN2, hits give low values 0.999

O=C(NC1CCCCC1)NC1CCCCC1
inactive: [1] 0.987 | [2] 0.995 | [3] 0.976 | [4] 0.976 | [5] 0.998 | [6] 0.976 | [7] 0.977 | [8] 0.981 | [9] 0.981 | [10] 0.973 | [11] 0.97 | [12] 0.983 | [13] 0.978 | [14] 0.973 | [15] 0.981 | [16] 0.981 | [17] 0.972 | [18] 0.979 | [19] 0.964 | [20] 0.995 | locus YDR195W, strain ref2 0.958 | [21] 0.971 | [22] 0.961 | [23] 0.98 | [24] 0.918 | [25] 0.983 | [26] 0.977 | [27] 0.982 | [28] 0.99 | [29] 0.981 | [30] 0.96 | [31] 0.971 | [32] 0.988 | [33] 0.976 | [34] 0.98 | [35] 0.972 | [36] 0.986 | [37] 0.99 | [38] 0.97 | [39] 1 | [40] 1.08 | [41] 1.07 | [42] 0.956 | [43] 0.981 | [44] 0.973 | [45] 1.07 | [46] 0.969 | [47] 0.953 | [48] 0.972 | [49] 0.995 | [50] 0.985 | [51] 0.979 | [52] 1.01 | [53] 0.977 | [54] 0.972 | [55] 0.977 | [56] 0.966 | [57] 0.981 | [58] 0.982 | [59] 0.991 | [60] 1.03 | [61] 0.976 | [62] 0.972 | [63] 0.96 | [64] 0.974 | [65] 0.975 | [66] 0.977 | [67] 0.983 | [68] 0.951 | [69] 0.969 | [70] 0.987 | [71] 0.96 | [72] 0.977 | [73] 0.969 | [74] 0.978 | [75] 0.985 | [76] 1 | [77] 0.974 | [78] 0.98 | [79] 0.962 | [80] 0.978 | [81] 0.995 | [82] 0.97 | [83] 0.971 | [84] 0.971 | [85] 0.983 | [86] 1.04 | [87] 0.979 | [88] 0.905 | [89] 0.953 | [90] 0.983 | [91] 0.981 | [92] 0.951 | [93] 0.98 | [94] 1.08

NCCNCCNCCN
inactive: [1] 0.984 | [2] 1.01 | [3] 0.998 | [4] 1 | [5] 1.01 | [6] 1.01 | [7] 1 | [8] 0.992 | [9] 0.999 | [10] 0.992 | [11] 1 | [12] 0.986 | [13] 0.995 | [14] 1 | [15] 1.01 | [16] 1 | [17] 0.99 | [18] 1 | [19] 1 | [20] 0.996 | locus YDR195W, strain ref2 0.982 | [21] 0.995 | [22] 1 | [23] 0.998 | [24] 1.01 | [25] 0.999 | [26] 0.994 | [27] 0.998 | [28] 0.991 | [29] 1 | [30] 1 | [31] 1.04 | [32] 0.998 | [33] 0.998 | [34] 1.01 | [35] 1 | [36] 1.02 | [37] 0.994 | [38] 1 | [39] 1 | [40] 1.02 | [41] 1.02 | [42] 0.961 | [43] 0.999 | [44] 0.995 | [45] 0.989 | [46] 1.01 | [47] 0.991 | [48] 1 | [49] 0.997 | [50] 0.994 | [51] 1 | [52] 0.955 | [53] 0.987 | [54] 0.993 | [55] 0.991 | [56] 0.997 | [57] 1.01 | [58] 0.997 | [59] 1 | [60] 0.976 | [61] 0.984 | [62] 1.01 | [63] 0.985 | [64] 1 | [65] 1 | [66] 1.02 | [67] 0.995 | [68] 0.999 | [69] 0.991 | [70] 1 | [71] 1.01 | [72] 0.997 | [73] 1.02 | [74] 1 | [75] 1.01 | [76] 0.946 | [77] 0.998 | [78] 0.975 | [79] 1 | [80] 0.993 | [81] 0.988 | [82] 1 | [83] 1 | [84] 0.985 | [85] 0.986 | [86] 0.995 | [87] 0.996 | [88] 0.937 | [89] 1 | [90] 0.997 | [91] 0.992 | [92] 1.02 | [93] 0.977 | [94] 1.01
